BL2 CD40 inh: CD40 pathway inhibition in BL2 cells; inhibition, % at 10 µM; BL2 NF-kB luciferase reporter, CD40L-induced, 4 h; AID 1053188; actives 0.94% (n = 83,000);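 active = mean inhibition of at least 50% with a set share of replicates also reaching that level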;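 also: 0% = neutral control wells and 100% = IKK inhibitor VII at 50 µM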
* marks the source's active call; other numbers are inactive results; [ ] = remark or other dose. Only a selection was taken, and hits are over-represented in it overall.

SMILES | BL2 CD40 inh
Cc1nc(-c2ccc(-n3nncc3-c3ccco3)cc2)cs1 | -6
Cc1cc(=O)[nH]c(SCC(=O)Nc2ccc(N3CCCCC3)cc2)n1 | -7
O=C1[C@@H]2CSCN2C(=O)CN1CCc1cccc(F)c1 | 3
Cc1c(C)[n+](=O)c(C)c(C)n1[O-] | 7
CC(C)C1CC(N(C)C)=CC(=S)N1 (stereo not given) | 30*
COc1cccc(CN(C)C(=O)c2ccc(NC(=O)CC3SC(N4CCCC4)=NC3=O)cc2)c1OC (stereo not given) | 7
O=C(c1ccccc1)c1cc(-c2ccccc2)on1 | 73*
Cc1ccnc(NC(=O)c2ccc(OCC3CCCO3)cc2)c1 (stereo not given) | 87*
CC(=NNc1nc2ccccc2s1)c1ncccn1 | -13
COc1ccc(NC(=O)O/N=C/c2c(C)nn(C(C)(C)C)c2C)cc1 | 64*
S=C(Nc1ccccc1Oc1ccccc1)NC1CCCC1 | 9
COc1cc(OC)c(C(=O)OCC(=O)Nc2c(C)n(C)n(-c3ccccc3)c2=O)cc1OC | 10
Cc1c(C(=O)OCc2ccccc2)nnn1-c1nonc1N | 5
O=C(NC(c1ccccc1)c1ccc2ccccc2n1)C1CCN(Cc2ccc(Oc3ccccc3)cc2)CC1 (stereo not given) | -2
CC(=O)NC[C@@H]1[C@H](c2ccc(-c3cccnc3)cc2)[C@H](CO)N1C(=O)C1CCC1 | 11[25 µM]
COc1ccc(C#Cc2ccc([C@@H]3[C@H](CO)N4CCCCN(C(=O)Nc5cccc(F)c5)C[C@@H]34)cc2)cc1 | 68*[25 µM]
Cn1cnc([N+](=O)[O-])c1Oc1ccccc1 | 12
OCCNc1cc(Cl)ncn1 | 10
Cc1cc(NS(=O)(=O)c2ccc(NC(=O)c3oc4ccccc4c3C)cc2)no1 | 5
Cc1cccc2c1nc(-c1ccccc1)n1nnnc21 | -15
O=C(/C=C/c1ccccc1)c1ccccc1 | -42
N#Cc1cccc(-c2ccc([C@@H]3[C@@H](CO)N4CCCCN(C(=O)Nc5cccc(F)c5)C[C@H]34)cc2)c1 | 17[25 µM]
O=C(Nc1ccc(Cl)cc1F)c1ccc(-n2cncn2)cc1 | -45
C[C@@H]1CN([C@@H](C)CO)C(=O)c2c(c3ccccc3n2C)-c2ccccc2CO[C@@H]1CN(C)Cc1cccc(C(F)(F)F)c1 | 62*[25 µM]
Cc1noc(C)c1S(=O)(=O)N(C)C[C@H]1OCc2ccccc2-c2c(n(C)c3ccccc23)C(=O)N([C@H](C)CO)C[C@H]1C | 51*[25 µM]
SMILES | BL2 CD40 inh
O=S(=O)(Nc1ccc(N2CCOCC2)nn1)c1ccccc1 | 3
COc1ccc(C(=O)NCC(=O)OCC(=O)N2CCCc3ccccc32)cc1 | 2
CCC(=O)N1CCCCN2[C@H](CO)[C@H](c3ccc(C#Cc4ccccc4)cc3)[C@H]2C1 | 8[25 µM]
COc1ccc(CN(CCC(c2ccco2)C(C)C)C(C)=O)cc1OC (stereo not given) | 5
COc1cc(C=CC(=O)c2cc(OC)c(OC)c(OC)c2)cc(OC)c1OC | 65*
O=C1CC(NC2CCN(C(=O)c3cccc(F)c3)CC2)C(=O)N1 (stereo not given) | 20
O=c1cc(-c2ccc(O)cc2)oc2ccc3ccccc3c12 | 102*
C[C@@H]1CN([C@H](C)CO)C(=O)Cc2cc(NC(=O)Nc3ccc(C(F)(F)F)cc3)ccc2O[C@@H]1CN(C)CC1CCCCC1 | 32
COc1ccc(S(=O)(=O)N(C)C[C@H]2OCc3ccccc3-c3c(n(C)c4ccccc34)C(=O)N([C@H](C)CO)C[C@H]2C)cc1 | 4
C[C@H]1CN([C@@H](C)CO)C(=O)c2c(c3ccccc3n2C)-c2ccccc2CO[C@@H]1CN(C)S(=O)(=O)c1ccc([N+](=O)[O-])cc1 | 50*[25 µM]
O=C(c1cc(N2CCCCC2)nc2ccccc12)N1CCOCC1 | 19
COc1ccc(-c2cncnc2N)cc1OC | 4
CN1CCN(c2oc(-c3ccccc3)nc2S(=O)(=O)c2ccccc2)CC1 | 0
CCN1CCN(c2nc(-c3ccccn3)nc3ccccc23)CC1 | -25
COc1cccc(-c2cccc(-c3nc(C(=O)NCC(F)(F)F)cc4c3[C@@H](CCO)N([S@](=O)C(C)(C)C)C4)c2)c1 | 5
CC(C)CCCCCCCCCCCCC(=O)NCC(=O)NC1C(O)C(O)C(Nc2ncnc3nc[nH]c23)OC1C(O)CO (stereo not given) | 104*
O=C(NCC1CC1)[C@H]1[C@H](CO)[C@H]2Cn3c(ccc(-c4ccncc4)c3=O)[C@@H]1N2Cc1nccs1 | -6[25 µM]
COC(=O)C1CC(=O)N(Cc2ccccc2)C1 (stereo not given) | 3
O=C(c1ccccc1)c1ccc2c(c1)OCCCO2 | -134
c1ccc(-c2nnc(SCc3nnc(-c4cccs4)o3)o2)cc1 | 10
O=C(O)c1ccccc1-c1ccccc1C(=O)Nc1ccc2c(c1)oc(=O)c1ccccc12 | 6
Cn1cccc1C(=O)OCC(=O)NCc1ccc2c(c1)OCO2 | -17
N#C[C@@H]1[C@H](c2ccc(-c3cccc(F)c3)cc2)[C@H](CO)N1C(=O)NC1CCCC1 | 22[25 µM]
CSc1nc2c([nH]1)c(=S)n(C)c(=O)n2C | 74*
C[C@@H]1CCCCO[C@@H](CN(C)Cc2ccc(C(F)(F)F)cc2)[C@H](C)CN([C@H](C)CO)C(=O)c2cc(NC(=O)Nc3cccc4ccccc34)ccc2O1 | 29[25 µM]
COc1ccc(OCCCC(=O)NCCc2nc3ccccc3[nH]2)cc1 | -4
O=C(OCC(=O)N1CCc2ccccc21)c1cc(S(=O)(=O)N2CCOCC2)ccc1F | 6
CCOC(=O)C1CCN(c2ncnc3c2oc2ccccc23)CC1 | 0

Bioassay records as filed in PubChem BioAssay.
